In PubChem BioAssay:
For some assays here: Results with a measured potency or affinity are listed apart. The source made the active and inactive calls.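 Rule for the calls, unless noted: active = earlier screen potentiator hit that boosts the TRPC4 ion channel at some dose, with a dose response; inactive = no potentiation, no dose response, or not a prior hit.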

Assays:
[1] = tested on: TRPC4 beta (transient receptor potential cation channel C4), mouse; experiment: TRPC4 cation channel opening, retest – cell-based, Fluo4 calcium, HEK293 TRPC4beta/mu-opioid, duplicates, 10 µM, confirmation (AID 2426;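 active = fluorescence ratio normalized to control raised more than 50% in primary screen plus both repeat runs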); settings: Fluo4 calcium fluorescence, at 10 µM; active compounds read high
[2] = tested on: transient receptor potential cation channel C4 beta (TRPC4), mouse; experiment: TRPC4 cation channel opening, second retest – cell-based, second round, Fluo4, HEK293 TRPC4beta/mu-opioid, 1 µM, confirmation (AID 2461;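 active = primary screen active and over 50% activation in each of two duplicate runs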); settings: Fluo4 calcium fluorescence, at 1 µM; active compounds read high
[3] = tested on: TRPC4 (transient receptor potential cation channel C4 beta), mouse; experiment: potentiation of DAMGO EC20 TRPC4 response – cell-based, second round, Fluo-4, HEK293 TRPC4beta/mu-opioid, 1 µM, confirmation (AID 2554;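 active = primary screen hit whose fluorescence ratio, in both repeats, exceeds the weak agonist control mean by 3 SD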); settings: DAMGO EC20, Fluo-4 calcium flux, at 1 µM; active compounds read high
[4] = tested on: TRPC4 beta (transient receptor potential cation channel C4), mouse; experiment: potentiation of DAMGO EC20 TRPC4 response – cell-based, Fluo-4, HEK293 TRPC4beta/mu-opioid, confirmation (AID 2555;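 active = primary screen hit whose calcium fluorescence ratio, in both repeats, exceeds the weak agonist control mean by 3 SD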); settings: DAMGO EC20, Fluo-4 calcium flux, at 10 µM; active compounds read high
[5] = biological target: Short transient receptor potential channel 4 (Mus musculus) (UniProt Q9QUQ5); experiment: blockers of DAMGO-evoked TRPC4 calcium flux – cell-based, Fluo4, HEK293 TRPC4beta/mu-opioid, confirmation (AID 2636;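 active = calcium signal cut by more than 3 SD below the full-agonist control yet still positive, in both repeats and the earlier primary screen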); settings: at 10 µM; active compounds read high
Short transient receptor potential channel 4 (Mus musculus), sequence (Q9QUQ5 whole entry, looked up): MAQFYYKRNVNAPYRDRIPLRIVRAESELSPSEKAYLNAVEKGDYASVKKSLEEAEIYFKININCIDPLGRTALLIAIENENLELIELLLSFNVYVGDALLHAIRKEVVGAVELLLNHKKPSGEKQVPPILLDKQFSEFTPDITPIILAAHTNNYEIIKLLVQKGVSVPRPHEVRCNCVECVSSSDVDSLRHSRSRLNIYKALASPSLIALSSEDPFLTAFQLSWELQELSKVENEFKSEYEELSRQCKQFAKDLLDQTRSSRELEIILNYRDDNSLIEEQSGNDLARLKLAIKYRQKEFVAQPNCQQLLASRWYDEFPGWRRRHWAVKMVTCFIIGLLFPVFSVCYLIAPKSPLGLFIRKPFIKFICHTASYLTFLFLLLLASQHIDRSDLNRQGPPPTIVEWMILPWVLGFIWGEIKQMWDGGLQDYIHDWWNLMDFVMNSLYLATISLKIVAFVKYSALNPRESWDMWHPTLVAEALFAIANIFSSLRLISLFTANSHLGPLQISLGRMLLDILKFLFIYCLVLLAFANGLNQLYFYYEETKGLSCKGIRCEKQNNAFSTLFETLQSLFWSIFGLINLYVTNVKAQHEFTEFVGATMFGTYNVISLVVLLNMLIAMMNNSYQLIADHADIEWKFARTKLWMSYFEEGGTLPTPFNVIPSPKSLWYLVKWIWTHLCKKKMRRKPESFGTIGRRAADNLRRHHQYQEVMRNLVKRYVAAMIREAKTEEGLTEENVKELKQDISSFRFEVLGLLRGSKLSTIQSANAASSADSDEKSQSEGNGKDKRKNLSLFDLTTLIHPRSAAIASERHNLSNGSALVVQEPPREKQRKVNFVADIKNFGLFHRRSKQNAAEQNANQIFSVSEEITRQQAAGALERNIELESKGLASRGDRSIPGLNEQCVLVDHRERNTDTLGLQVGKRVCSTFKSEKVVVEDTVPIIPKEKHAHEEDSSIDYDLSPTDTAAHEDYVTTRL

[6] = biological target: Short transient receptor potential channel 4 (Mus musculus) (UniProt Q9QUQ5); experiment: blockers of DAMGO-evoked TRPC4 calcium flux – cell-based, second round, Fluo4, HEK293 TRPC4beta/mu-opioid, 1 µM, confirmation (AID 2637;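 active = calcium signal ratio cut to more than 3 SD under the fully stimulated control mean yet still positive, in both repeats and the primary screen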;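 for inhibition: percent of integrated ratio relative to wells lacking test compound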); settings: at 1 µM; active compounds read high
[7] = biological target: Short transient receptor potential channel 4 (Mus musculus) (UniProt Q9QUQ5); experiment: calcium entry via TRPC4 opening agents – cell-based, HEK293 TRPC4/mu-opioid, Fluo-4 calcium, dose response (AID 434937;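 active = primary screen activator hit with a dose response curve and TRPC4 channel activation at any tested dose; inactive = no activation, no dose response, or not a primary hit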)
[8] = biological target: Short transient receptor potential channel 4 (Mus musculus) (UniProt Q9QUQ5); experiment: potentiation of DAMGO-evoked TRPC4 calcium signal – cell-based, HEK293 TRPC4/mu-opioid, Fluo-4 calcium, EC20 DAMGO, dose response (AID 434941);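 note: calcium entry triggered by an EC20 dose of DAMGO at the co-expressed mu-opioid receptor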
[9] = biological target: Short transient receptor potential channel 6 (Mus musculus) (UniProt Q61143); experiment: TRPC6 blockade by TRPC4 inhibitor hits – cell-based, HEK293, membrane potential dye, duplicate, selectivity assay for TRPC4 inhibitor project, confirmation (AID 434948;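 active = active in primary screen and both duplicates, each dropping signal beyond three positive-control SD with fluorescence still positive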); settings: HEK293 TRPC6, membrane potential dye fluorescence, at 10 µM, stimulated with maximal-effect acetylcholine; active compounds read high
Short transient receptor potential channel 6 (Mus musculus), sequence (Q61143 whole entry, looked up): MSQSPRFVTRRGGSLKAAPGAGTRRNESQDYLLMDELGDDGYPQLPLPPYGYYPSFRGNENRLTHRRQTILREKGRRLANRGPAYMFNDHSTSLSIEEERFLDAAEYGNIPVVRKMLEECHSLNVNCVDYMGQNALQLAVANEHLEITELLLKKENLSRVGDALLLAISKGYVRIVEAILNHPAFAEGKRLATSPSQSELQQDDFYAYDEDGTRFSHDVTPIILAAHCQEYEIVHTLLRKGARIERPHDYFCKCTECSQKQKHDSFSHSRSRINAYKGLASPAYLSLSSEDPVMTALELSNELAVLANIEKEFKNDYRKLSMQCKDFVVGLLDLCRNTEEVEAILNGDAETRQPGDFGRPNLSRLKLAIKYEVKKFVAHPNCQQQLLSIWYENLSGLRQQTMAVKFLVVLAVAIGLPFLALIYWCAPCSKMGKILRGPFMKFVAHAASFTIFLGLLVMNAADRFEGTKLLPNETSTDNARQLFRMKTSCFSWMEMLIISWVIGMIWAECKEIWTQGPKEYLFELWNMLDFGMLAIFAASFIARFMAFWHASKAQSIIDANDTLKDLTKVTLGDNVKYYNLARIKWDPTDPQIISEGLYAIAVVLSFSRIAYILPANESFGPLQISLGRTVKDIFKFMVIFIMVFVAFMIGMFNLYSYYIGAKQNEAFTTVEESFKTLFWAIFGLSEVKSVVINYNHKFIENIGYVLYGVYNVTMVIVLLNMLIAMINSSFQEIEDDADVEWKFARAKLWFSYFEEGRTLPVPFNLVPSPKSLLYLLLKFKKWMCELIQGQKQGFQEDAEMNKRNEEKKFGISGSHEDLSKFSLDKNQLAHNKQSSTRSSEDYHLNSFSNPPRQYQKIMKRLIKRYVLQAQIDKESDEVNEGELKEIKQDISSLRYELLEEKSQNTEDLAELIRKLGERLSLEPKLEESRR

[10] = biological target: Short transient receptor potential channel 6 (Mus musculus) (UniProt Q61143); experiment: TRPC6 opening by TRPC4 activator hits – cell-based, HEK293, membrane potential dye, duplicate, selectivity assay for TRPC4 activator project, confirmation (AID 434950;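 active = membrane potential signal rise above negative control mean plus 3 SD in both duplicates, also active in the earlier TRPC4 screen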); settings: HEK293 TRPC6, membrane potential fluorescence, at 10 µM; activation: active compounds read high; outcome: activation
[11] = biological target: Short transient receptor potential channel 6 (Mus musculus) (UniProt Q61143); experiment: positive modulators of mouse TRPC6 channel – HEK293 cells, membrane potential dye, duplicate, selectivity assay for TRPC4 potentiator project, confirmation (AID 434952;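 active = compound raising the membrane signal above positive-control mean plus 3 SD in both repeats, and a primary screen hit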); settings: HEK293 TRPC6, membrane potential dye fluorescence, at 10 µM, maximal acetylcholine added after compound; active compounds read high
[12] = biological target: Short transient receptor potential channel 4 (Mus musculus) (UniProt Q9QUQ5); experiment: calcium flux activators in TRPC4/5HT1a cells, counter-screen for TRPC4 activator project, cell-based, second counter screen, HEK293 TRPC4/5HT1a, Fluo-4 (AID 434977;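 active = calcium signal rise above buffer-control mean plus 5 SD in both duplicates, and also a hit in the primary screen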); settings: Fluo-4 calcium flux, at 10 µM; active compounds read high
[13] = serotonin-gated TRPC4 signal block – cell-based, second counter screen, HEK293 TRPC4/5HT1a, Fluo-4, counter-screen for TRPC4 inhibitor project, confirmation (AID 434978;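 active = primary screen active whose calcium signal fell more than 3 SD beyond the full-serotonin control mean in both duplicate plates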;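 for outcome: serotonin given first at submaximal then at maximal dose after compound preincubation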); settings: Fluo-4 calcium flux, at 10 µM, serotonin added to trigger calcium flux; active compounds read high
[14] = tested on: TRPC4 (mouse), co-expressed with 5HT1a in HEK293; experiment: enhancement of serotonin-evoked TRPC4 response – cell-based, second counter screen, HEK293 TRPC4/5HT1a, Fluo-4, counter-screen for TRPC4 potentiator project, confirmation (AID 434979;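 active = signal rise over 3 SD above mean of control wells given weak agonist, in both repeats and first screen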); settings: Fluo-4 calcium flux, at 10 µM, serotonin added at its EC20 dose; active compounds read high
[15] = nonspecific calcium rise without TRPC4 – cell-based, HEK293 mu-opioid receptor line, counter-screen for TRPC4 activator project, confirmation (AID 449723;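 active = hit in primary screen, with calcium signal over 5 SD above buffer well mean in both duplicates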;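 note: counter screen cells carry the mu-opioid receptor alone and lack TRPC4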); settings: HEK293 mu-opioid cells, Fluo-4 calcium fluorescence, at 10 µM; active compounds read high
[16] = nonspecific potentiation of DAMGO calcium response – cell-based, HEK293 mu-opioid receptor line, counter-screen for TRPC4 allosteric potentiator project, confirmation (AID 449724;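 active = calcium signal rise more than 3 SD above the low-dose agonist control mean, in both duplicate plates and the primary screen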); settings: HEK293 mu-opioid receptor cells, Fluo-4 calcium flux, at 10 µM, compound added before EC20 DAMGO stimulus; active compounds read high

Measured: inhibition

COc1ccc(CN2CCN(Cc3ccccc3F)CC2)c(OC)c1
active: [5] 89% | [13] 30.4%
inactive: all other assays above

Nc1c2c(nc3ccccc13)N(c1ccccc1)CC2
active: [5] 77% | [9] 26% | [13] 31.2%
inactive: all other assays above

CCCCC(CC)C(=O)Nc1ncc([N+](=O)[O-])s1 (centres undefined)
active: [5] 81% | [9] 33.5% | [13] 27.7%
inactive: all other assays above

CCn1c2ccccc2c2cc(/C=N/NC(=O)c3cc(O)cc(O)c3)ccc21
active: [5] 78% | [6] 43% | [13] 43%
inactive: all other assays above

CCN(CC)c1ncnc2scc(C3COc4ccccc4O3)c12 (centres undefined)
active: [5] 86% | [13] 33%
inactive: all other assays above

NS(=O)(=O)c1ccc(CCNCc2ccccc2OCc2ccc(F)cc2)cc1
active: [5] 91% | [6] 55% | [13] 24.6%
inactive: all other assays above

Cc1cc(N2CCC(C)CC2)nc2cccc(O)c12
active: [5] 95% | [6] 83% | [9] 59%
inactive: all other assays above

O=C(O)c1cc(NN=C2c3ccccc3-c3ccccc32)ccc1Cl
active: [5] 98% | [9] 32% | [13] 11.8%
inactive: all other assays above

C=CCN1CCN(C(c2cccc(OC)c2OC)c2nnnn2CCC(C)C)CC1 (centres undefined)
active: [5] 51%
inactive: all other assays above

Cc1nc(N2CCN(c3ccccn3)CC2)c2c(C)c(C(=O)N3CCN(c4ccccc4F)CC3)sc2n1
active: [5] 93%
inactive: all other assays above

CSc1nc(N2CCOCC2)c2c3c(sc2n1)CCCC3
active: [5] 75% | [13] 37.5%
inactive: all other assays above

Cc1cc(-c2sccc2C)nc(-n2cccc2)n1
active: [5] 91%
inactive: all other assays above

CCC(O)C1CCN(Cc2cn(-c3ccc(OC)cc3)nc2-c2cccc(F)c2)CC1 (centres undefined)
active: [5] 98%
inactive: all other assays above

Cc1cccn2cc(-c3c[nH]c4ccccc34)nc12
active: [9] 33% | [13] 35.1%
inactive: all other assays above

CCOc1cc(CNC2CCCC2)cc(Cl)c1OCc1ccccc1
active: [5] 76% | [13] 33%
inactive: all other assays above

Cc1ccc2c(c1)N(C(=O)CCC(=O)Nc1ccccc1Cl)CC(C)O2 (centres undefined)
active: [5] 73%
inactive: all other assays above

OCCNCc1cc(Br)ccc1OCc1ccc(F)cc1
active: [5] 94% | [6] 45% | [13] 21.1%
inactive: all other assays above

Cc1n[nH]c(C)c1CCCCOc1ccccc1
active: [5] 95% | [6] 40% | [13] 31.5%
inactive: all other assays above

O=C(c1ccc2c(c1)OCO2)C1CCCN(Cc2cc(F)ccc2-n2cccn2)C1 (centres undefined)
active: [5] 87% | [13] 32.9%
inactive: all other assays above

CCCN1C2=NCCN2c2cc(C)c(C)cc21
active: [5] 91% | [6] 48% | [9] 40.5% | [13] 25.6%
inactive: all other assays above

Cc1cccc2cc(CN(CCCN(C)C)C(=S)NCCc3ccccc3)c(=O)[nH]c12
inactive: all assays above

OCC1(Cc2ccccc2)CCN(Cc2ccc(C(F)(F)F)cc2)CC1
active: [5] 91% | [13] 23.3%
inactive: all other assays above

CCCCC(=O)N(c1ccc(C(=O)O)cc1)c1nc(-c2ccc(Cl)cc2)c(CC)s1
active: [5] 52% | [13] 17.1%
inactive: all other assays above

NC1=NC2=C(CCCC2)C2(CCCCC2)S1
active: [5] 91% | [9] 44.5% | [13] 14%
inactive: all other assays above

CCCCn1c(NCCO)nc2ccccc21
active: [5] 92% | [6] 66% | [13] 29.5%
inactive: all other assays above

COc1ccccc1N1CCN(CCCNC(=O)Nc2ccccc2)CC1
active: [5] 95% | [6] 61% | [13] 22.6%
inactive: all other assays above

COc1ccc(C)cc1N(C(=O)c1snc(C(N)=O)c1N)C(C(=O)NC1CCCC1)c1ccc(F)cc1 (centres undefined)
active: [5] 91% | [6] 67% | [13] 41.2%
inactive: all other assays above

COC(=O)c1cccc(Nc2c3c(nc4ccccc24)CCC3)c1
active: [5] 96% | [13] 30.4%
inactive: all other assays above

Cn1c(=O)c2c(nc(SCc3cccnc3)n2Cc2ccc(F)cc2)n(C)c1=O
active: [5] 79% | [13] 22.8%
inactive: all other assays above
